Screening results as filed in PubChem.
Tau FP inhib – blocks human tau fibril formation measured by polarization; K18 P301L tau heparin fibrillization, Alexa594 FP, 6 h; AID 1468; Potency, µM (series often up to 57.7 µM), for the others: top-dose activity, negative = inhibition, hits mostly inhibitors; P10636; 280,000 compounds, 0.39% hits; also: % is scaled to controls: 0 for no effect and ±100 for the full control effect; nearly all actives have a fitted effect of over 55% in size
Target sequence (P10636 561-689 P618L limits assumed): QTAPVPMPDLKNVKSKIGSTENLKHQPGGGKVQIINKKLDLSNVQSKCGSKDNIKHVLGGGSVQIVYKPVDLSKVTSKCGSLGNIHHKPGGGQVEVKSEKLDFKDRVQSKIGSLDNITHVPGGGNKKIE
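Recombinant K18 P301L […], labeled with Alexa 594 at 0.24 uM over 15 uM unlabeled; heparin inducer 20 uM final; 37 C, 6 hr; FP endpoint.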
Tau fluor counter – counter-screen for tau fibril formation inhibitors | tau K18 P301L Alexa594 fluorescence, heparin fibrillization | Potency, µM (doses to about 57.7 µM), for the others: at the top dose activity change, negative = decrease | 280,000 compounds, 0.93% hits | AID 1463; also: % is scaled to controls: 0 for no effect and ±100 for the full control effect; nearly all actives have a fitted effect of over 55% in size
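Human tau K18 P301L (15 uM unlabeled, 0.24 uM Alexa 594-labeled) in 100 mM sodium acetate pH 7 with 20 uM heparin, 6 hr at 37 C. ThT 30 uM added, 1 hr ambient; Alexa 594 FP and total fluorescence read at 555/632 nm.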
Tau ThT inhib – blocks human tau fibril formation measured by thioflavin T. P10636. recombinant tau K18 P301L (four-repeat tau fragment), heparin-induced fibrillization, ThT fluorescence. Potency, µM (doses to about 57.4 µM), without a hit: top-dose activity, negative = inhibition, actives largely listed as inhibitors. 270,000 compounds, 2.1% hits. AID 1460; also: % is scaled to controls: 0 for no effect and ±100 for the full control effect; nearly all actives have a fitted effect of over 55% in size
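In this qHTS, human K18 P301L tau is incubated with compound and heparin for 6 hr at 37 C, and Thioflavin T fluorescence then reports fibril load.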
HTT ATP protect – cytoprotection in Huntington HTT-Q103 PC12 cell model | PC12 HTT-Q103 induced, cytoprotection, ATP luminescence, 40 h | Potency, µM (series often up to 56.4 µM), for the others: cytoprotection (ATP increase), actives largely listed as activators | 230,000 compounds, 0.14% hits; also: % of control where 0% means no effect; nearly all actives have a fitted effect of over 45% in size
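Rat PC12, Q103 Htt exon1-GFP fusion, ecdysone promoter; tebufenozide inducer 100 nM final; compound titration; qHTS, 1500 cells/well; ATPlite luminescent read.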
HttQ103 aggreg – mutant huntingtin aggregation inhibition. Potency, µM (top dose mostly 46.1 µM), without a hit: at the top dose activity change, negative = inhibition, hits mostly inhibitors. 220,000 compounds, 1.1% hits. PC12 HttQ103-GFP aggregates, Acumen cytometry, 40 h; also: % is scaled to controls: 0 for no effect and ±100 for the full control effect; nearly all actives have a fitted effect of over 60% in size
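Aggregates are detected as GFP objects 1–25 µm with signal 6 STDEV over background in lysates of induced PC12 cells. These carry Huntingtin exon 1 with 103 glutamines fused to GFP under an ecdysone promoter; compounds titrated.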
* = called active by the depositor; ? = inconclusive; . = not tested or not shown; [ ] = remark or other dose. In the library only some 3.7% were active in any assay of this set; here they are far more common. Calls follow the shape of the dose curve; as a rule, active = well fitted curve in the direction sought with a large enough effect; inconclusive = small, poorly fitted or top-dose-only effect, or another doubt; inactive = no such curve, though single readings can be large; an effect the other way counts as inactive or inconclusive. Potency is read from the fitted curve at half-maximal effect.

SMILES | Tau FP inhib | Tau fluor counter | Tau ThT inhib | HTT ATP protect | HttQ103 aggreg
CCCCN(CCCC)S(=O)(=O)c1ccc(NS(=O)(=O)c2ccc(NC(C)=O)cc2)cc1 | 22.4µM* | ? | ? | -9.1% | ?
C(=N\Nc1nc2ccccc2[nH]1)/c1ccncc1 | ? | -21.7% | ? | -34.8% | -4.6%
COc1ccc(C(=O)c2oc3ccc(OC)cc3c2N)cc1 | 7.6% | 14.1µM*[quencher] | 11.2µM* | 19.0%[10 µM] | 19.0%
CCC(/C=C1\Sc2ccc(OC)cc2N1CCO)=C\c1sc2ccc(OC)cc2[n+]1CCO | -13.2% | 0.398µM*[fluorescent] | 1.12µM* | 12.1%[10 µM] | ?
COc1ccc(C(=O)/C(C#N)=N/Nc2cccc([N+](=O)[O-])c2)cc1 | 5.5% | ? | 7.94µM* | -52.7%[10 µM] | ?
Cc1cccc(NC(=O)Cn2c(=O)n(CCc3ccccc3)c(=O)c3sc4ccccc4c32)c1 | -17.1% | -1.3% | 13.8% | . | .
COc1ccc(C(=O)/C=C/c2ccc(N(C)C)cc2)c(OC)c1 | -2.9% | 14.1µM*[quencher] | ? | -2.3%[10 µM] | -4.0%[9.22 µM]
O=C(CSc1cnc2ccccc2n1)c1ccc(F)cc1 | -10.9% | -14.9% | 14.1µM* | 24.4%[0.074 µM] | -19.7%
COc1ccc(C(=O)/C=C/c2ccc(C)cc2)c(OC(=O)c2ccc([N+](=O)[O-])cc2)c1 | 8.6% | ? | 3.55µM* | -18.9%[10 µM] | -2.6%
C[N+]1(C)CCO[C@](O)(c2ccccc2)C1 | . | . | . | 3.6%[10 µM] | .
CCNc1sc(C(=O)c2cccs2)c(N)c1C#N | ? | ? | 28.2µM* | 0.5% | -7.2%
N#Cc1cc2c(N)c(C(=O)Nc3ccccc3)sc2nc1N | 15.7% | ? | 7.94µM* | . | ?
Cn1c2c(c(=O)n(C)c1=O)C(c1ccccc1F)C(C#N)=C(N)O2 (stereo not given) | ? | -18.6% | 20µM* | . | 27.1%
CCOC(=O)CN1C(=O)S/C(=C/c2ccc3c(c2)n(C)c(=O)n3C)C1=O | -6.8% | -10.2% | -18.6% | . | -11.8%
COc1ccc(CNC(=O)C(CCSC)NS(=O)(=O)c2ccc3c(c2)oc(=O)n3C)cc1 (stereo not given) | -3.7% | 9.5% | 7.5% | . | .
CC(=O)c1c(C)[nH]c(C(=O)Nc2ccc(C)c(S(=O)(=O)N(C)C)c2)c1C | -12.1% | -3.4% | 1.2% | -19.4% | -1.8%
O=C(COc1ccc(Br)cc1CNCCc1ccccc1)NCc1ccccc1 | -6.7% | -18.9% | -15.0% | -231.4% | 12.6µM*
Cc1cc(C)c(C#N)c(Nc2ccccc2Cl)n1 | -7.9% | -5.9% | 3.9% | -13.6% | 11.6%
O=C(Oc1ccccc1C(=O)O)c1ccccc1O | -6.0% | -5.0% | -1.7% | 29.2% | -6.4%
O=C1NCCCc2c1oc1ccc(O)cc21 | -9.9% | -1.7% | 6.5% | -35.3% | 22.4µM*
CC(=O)N1CCc2cc(S(=O)(=O)NC3CCCc4ccccc43)ccc21 (stereo not given) | 5.7% | -2.2% | -6.5% | 38.3%[10 µM] | 7.08µM*
O=C(Nc1cc(S(=O)(=O)N2CCOCC2)ccc1N1CCCC1)c1ccc2c(c1)S(=O)(=O)c1ccccc1C2=O | ? | ? | 25.1µM* | -20.6% | 3.6%
O=C(c1cc(COc2ccc(F)cc2Cl)on1)N1CCCC(OCc2cccnc2)C1 (stereo not given) | 1.6% | -6.1% | 1.5% | -10.1% | ?
Cc1ccc(C)c(N(CC(=O)NC2CCCC2)C(=O)c2oc(C(C)(C)C)cc2C)c1 | 9.1% | -7.7% | ? | 0.9%[10 µM] | 25.1µM*
CCOCCOCC | . | . | . | -2.1% | .
SMILES | Tau FP inhib | Tau fluor counter | Tau ThT inhib | HTT ATP protect | HttQ103 aggreg
CN(C)c1ccc(/C=C(/NC(=O)c2ccccc2)C(=O)N/N=C/c2ccc([N+](=O)[O-])c(O)c2)cc1 | 2.1% | 14.1µM*[quencher] | 3.98µM* | 13.1%[10 µM] | -2.7%
CCc1ccc(NC(=O)CSc2nc3cc(C(=O)OC)ccc3c(=O)n2Cc2ccco2)cc1 | -6.9% | -1.5% | 3.5% | -2.1% | -0.8%
CN(C)c1ccc(C(=C2C=CC(=[N+](C)C)C=C2)c2ccccc2)cc1 | . | . | . | -53.8%[10 µM] | ?
CN(C)c1ccc(C(=O)NN2C(=O)c3ccccc3C2=O)cc1 | 3.8% | -19.0% | -3.0% | -16.2% | -17.5%
O=C(Nc1cccc(Cl)c1)c1ccc(NCCCN2CCOCC2)c([N+](=O)[O-])c1 | -8.9% | ? | 14.1µM* | -16.1% | -18.8%
Cc1cc(NS(=O)(=O)c2ccccc2)c(C)c(Cl)c1O | 1.5% | -6.0% | -6.8% | -15.6% | -4.7%
CCOc1cc(/C=N/NC(N)=O)cc(Br)c1OCc1ccccc1F | ? | ? | -9.6% | 6.1%[10 µM] | 19.0%
CN(C)S(=O)(=O)c1cc(NC(=O)CSc2nn(-c3ccc(Cl)cc3)c(=S)s2)ccc1Cl | 25.1µM* | ? | ? | 20.7%[10 µM] | -10.8%
N#CCc1ccccc1[N+](=O)[O-] | . | . | . | 17.3% | .
CC(=O)OCC1OC(C#Cc2ccc(Cl)cc2)C=CC1OC(C)=O (stereo not given) | -0.4%[11.6 µM] | -14.9%[11.6 µM] | -14.1%[11.5 µM] | -7.2%[10 µM] | .
COc1ccccc1CNc1ncnc2ccc(-c3cccc(C#N)c3)cc12 | . | . | . | -204.1% | .
CSc1nc(N)nc(SCCS(=O)(=O)c2ccc(Cl)cc2)c1C#N | 6.1% | -27.7% | ? | -12.5%[0.074 µM] | 10µM*
O=C(/C=C/Nc1cccc([N+](=O)[O-])c1)c1cccs1 | 3.2% | ? | 4.47µM* | 0.2%[10 µM] | -3.1%
COc1ccccc1N=Nc1nc(-c2ccccc2)c(-c2ccccc2)[nH]1 | 3.2% | ? | 3.55µM* | 18.2%[1.9 µM] | ?
Cn1nc(-c2ccccc2F)c2cc(C(=O)N3CCN(c4ccccc4F)CC3)sc21 | 1.5% | -20.6% | -9.8% | . | .
CS(=O)(=O)c1ccc(Cn2c3c(c4cc(F)cc(F)c42)CCC[C@H]3CC(=O)O)cc1 | 1.7% | -11.6% | ? | ? | .
C[C@@H]1/C=C\CC(=O)OC[C@H](C)C(=O)N[C@@H](Cc2ccccc2)C(=O)OC1 | ? | 0.0%[11.6 µM] | -1.1%[11.5 µM] | ? | .
Cc1ncc(N=Nc2ccc(F)cc2)c(-c2ccc(Cl)cc2)n1 | 11.8% | -16.5% | -14.5% | -3.1%[10 µM] | 24.0%
